Screening results deposited in PubChem BioAssay by National Center for Advancing Translational Sciences (NCATS).
A selection: hits, their analogues and other compounds. The true share with any hit is near 17%.
DT40 TDP1 no CPT: qHTS for Inhibitors of human tyrosyl-DNA phosphodiesterase 1 (TDP1): qHTS in cells in absence of CPT. 15% of 420,000 active. Potency, µM (top dose mostly 46.2 µM), without a hit: at the highest dose activity change, negative = growth inhibition, hits mostly inhibitors. DT40 Tdp1-/- hTDP1 cells, no CPT, ATP luminescence, 48 h; also: % is scaled to controls: 0 for no effect and ±100 for the full control effect; nearly all actives have a fitted effect of over 55% in size
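Growth of hTDP1-complemented DT40 Tdp1-knockout cells is measured by ATP luminescence after at least 48 hr compound exposure at 37 °C, with DMSO substituting for the 20 nM CPT used in the parallel screen.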
HT1080 IDH1KD tx: kills HT-1080 cells with IDH1 knockdown; HT-1080 IDH1 knockdown viability, ATP luminescence, 48 h; Potency, µM (series often up to 46.1 µM), for the others: at the highest dose activity, negative = toxicity, most hits filed as cytotoxic; 2% of 360,000 active;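 also: 0% = DMSO wells and -100% = cell-free medium wells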
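Luminescent ATP read-out (CellTiter-Glo, 10 min at room temperature) after 48 h compound exposure at 37 °C gave viability of IDH1-knockdown HT-1080 cells. Activity was normalised to DMSO and cell-free wells, then fitted as concentration-response curves.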
HepG2 viability: kills HepG2 cells in TGF-b inhibitor counter-screen | HepG2 CAGA-GFP viability, ATP luminescence, 18 h | Potency, µM (doses to about 46.1 µM), without a hit: at the top dose activity change, negative = cytotoxicity, hits mostly cytotoxic | 0.76% of 410,000 active | AID 588856
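HepG2 CAGA-GFP cells (1000/well, DMEM with 1% FBS) received compound, then TGF-beta at 500 pg/mL final, and were incubated 18 hours at 37 degrees C. Viability was read by CellTiter-Glo luminescence. Media-only wells were set as complete cell-killing and DMSO as no toxicity.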
HT1080-NT tox: kills 2HG-producing HT-1080-NT fibrosarcoma cells. HT-1080-NT fibrosarcoma viability, CellTiter-Glo ATP luminescence, 48 h. Potency, µM (doses to about 46.1 µM), without a hit: top-dose activity, negative = less viability, actives largely listed as cytotoxic. 1.6% of 360,000 active. AID 686970;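 also: NT is the 2HG producing partner of a matched IDH1 knockdown line; 0% = DMSO-treated cells and -100% = media-only wells without cells; nearly all actives have a fitted effect of over 55% in size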
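Viability by CellTiter-Glo luminescence after 48 h compound exposure at 37C of HT-1080-NT cells (750/well, RPMI, 5% FBS). % activity scaled between DMSO wells and medium-only wells, then curve-fitted and categorized by curve class.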
TDP1 cell CPT: DT40-hTDP1 cell growth loss with CPT | chicken DT40 Tdp1-/-;hTDP1 cells + 20 nM CPT, ATP luminescence, 48 h | Potency, µM (doses to about 46.2 µM), inactives show top-dose activity change, negative = growth inhibition, hits mostly inhibitors | AID 686979 | 12% of 420,000 active; also: % is scaled to controls: 0 for no effect and ±100 for the full control effect; nearly all actives have a fitted effect of over 55% in size
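Cell growth measured by CellTiter-Glo luminescence after a minimum 48 h, 37 C compound exposure with 20 nM CPT in Tdp1-knockout DT40 cells stably expressing hTDP1, seeded 400/well; qHTS titration format.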
TGFb inhibitor: TGF-b pathway inhibition. HepG2 CAGA-GFP TGF-b/SMAD3 reporter, GFP fluorescence, 18 h; TGF-beta stimulated, 500 pg/mL final. Potency, µM (highest dose often 46.1 µM), inactives show at the highest dose activity, negative = inhibition, hits mostly inhibitors. 1.2% of 410,000 active. AID 588855; also: % is scaled to controls: 0 for no effect and ±100 for the full control effect; nearly all actives have a fitted effect of over 65% in size
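HEPG2 CAGA-GFP reporter cells (1000/well, DMEM with 1% FBS) received compounds, then recombinant TGF-beta at 500 pg/mL final for 18 hours at 37 degrees C. Per-cell GFP summed per well was normalised to unstimulated and stimulated DMSO controls before curve fitting.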
An asterisk follows results filed as active; [ ] = dose if it differs, or a comment. Calls follow the shape of the dose curve; as a rule, active = well fitted curve in the direction sought with a large enough effect; inconclusive = small, poorly fitted or top-dose-only effect, or another doubt; inactive = no such curve, though single readings can be large; an effect the other way counts as inactive or inconclusive. Potency is read from the fitted curve at half-maximal effect.

Results for CCc1ccccc1NS(=O)(=O)c1ccc2c(c1)C(C)(C)C(=O)N2C ?
DT40 TDP1 no CPT: inconclusive; HT1080 IDH1KD tx: 5%; HepG2 viability: -16%; HT1080-NT tox: -6%; TDP1 cell CPT: inconclusive; TGFb inhibitor: -5%

What do the screens show for `COc1ccc(-c2nc(CSCC(=O)NCCCN3CCCC3=O)c(C)o2)cc1`?
DT40 TDP1 no CPT: 1%; HT1080 IDH1KD tx: 21%; HepG2 viability: -2%; HT1080-NT tox: 7%; TDP1 cell CPT: -1%; TGFb inhibitor: 0%

How did CC(C)N1CCC1(C)C(=O)Nc1nc2ccccc2[nH]1 (stereo not drawn) do in these assays?
DT40 TDP1 no CPT: 7%; HT1080 IDH1KD tx: 0%; HepG2 viability: -2%; HT1080-NT tox: 0%; TDP1 cell CPT: 2%; TGFb inhibitor: -15%

What do the screens show for `COCC(=O)N1CCC2(CCCN(c3ccncc3)C2)CC1`?
DT40 TDP1 no CPT: 3%; TDP1 cell CPT: -4%

Results for NC1=NC(c2ccc(Cl)cc2)N(c2ccc(S(N)(=O)=O)cc2)C(N)=N1 (stereo not drawn) ?
DT40 TDP1 no CPT: -5%; HT1080 IDH1KD tx: 6%; HepG2 viability: 15%; HT1080-NT tox: 2%; TDP1 cell CPT: 5%; TGFb inhibitor: 32%

What do the screens show for `Cc1nc(NC(=O)CSC2=NCCS2)sc1C(=O)N(C)C`?
DT40 TDP1 no CPT: 1%; HT1080 IDH1KD tx: -6%; HepG2 viability: 3%; HT1080-NT tox: -29%; TDP1 cell CPT: inconclusive; TGFb inhibitor: -8%

Results for CC1Cc2ccccc2N1C(=O)CSc1nc2c(c(=O)n(C)c(=O)n2C)n1Cc1ccccc1 (stereo not drawn) ?
DT40 TDP1 no CPT: 21µM*; HT1080 IDH1KD tx: -3%; HepG2 viability: -18%; HT1080-NT tox: 4%; TDP1 cell CPT: 23µM*; TGFb inhibitor: -10%

What do the screens show for `Cc1ccc(Cn2c(SCc3ccc(C(=O)N4CCCCCC4)cc3)nc3ccncc32)cc1`?
DT40 TDP1 no CPT: 21µM*; HepG2 viability: -40%; TDP1 cell CPT: inconclusive; TGFb inhibitor: 10µM*

What do the screens show for `Cc1ccsc1C(=O)N1CCCC(C(=O)c2cc(F)ccc2F)C1` (stereo not drawn)?
DT40 TDP1 no CPT: 23µM*; HT1080 IDH1KD tx: 11%; HepG2 viability: 5%; HT1080-NT tox: inconclusive; TDP1 cell CPT: inconclusive; TGFb inhibitor: inconclusive

What do the screens show for `CCN(Cc1cc(=O)[nH]c2ccccc12)C(=O)c1ccc(C)cc1`?
DT40 TDP1 no CPT: inconclusive; HT1080 IDH1KD tx: 3%; HepG2 viability: -24%; HT1080-NT tox: -1%; TDP1 cell CPT: -26%; TGFb inhibitor: -2%

How did OC[C@@H]1CN(Cc2cccc(C(F)(F)F)c2)C[C@H](n2cnc3c(NC4CC4)ncnc32)O1 do in these assays?
DT40 TDP1 no CPT: inconclusive; HT1080 IDH1KD tx: 19%; HepG2 viability: 0%; HT1080-NT tox: 2%; TDP1 cell CPT: inconclusive; TGFb inhibitor: 2%

Results for CCN(CC)S(=O)(=O)c1ccc(O)c(NC(=O)c2cc(-c3cc(OC)c(OC)c(OC)c3)nc3ccccc23)c1 ?
DT40 TDP1 no CPT: 21µM*; HT1080 IDH1KD tx: inconclusive; HepG2 viability: 6%; HT1080-NT tox: inconclusive; TDP1 cell CPT: inconclusive; TGFb inhibitor: inconclusive

Results for CCN(CC)C(CNC(=O)CSc1nnnn1-c1c(C)cccc1C)c1ccco1 (stereo not drawn) ?
DT40 TDP1 no CPT: inconclusive; HT1080 IDH1KD tx: 7%; HepG2 viability: -18%; HT1080-NT tox: -2%; TDP1 cell CPT: inconclusive; TGFb inhibitor: 1%

What do the screens show for `COc1cc2ccccc2cc1C(=O)OCc1nc2ccsc2c(=O)[nH]1`?
DT40 TDP1 no CPT: inconclusive; HT1080 IDH1KD tx: 10%; HepG2 viability: 0%; HT1080-NT tox: 6%; TDP1 cell CPT: 5.8µM*; TGFb inhibitor: -1%
